This note sets out measurements from PubChem BioAssay AID624256 (NMMLSC, 2012).

About 3,700 (1%) of roughly 360,000 compounds were called active. About 2% were inconclusive and are not listed.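 The calls were made as follows: active = normalized GFP-positive differentiation at or above the plate's own cutoff, the solvent-only control mean plus 3 SD; inconclusive = no clear call, values can overlap the other calls; inactive = the rest.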 This excerpt belongs to a sample that is enriched for actives.

This test in a line: induction of myeloid progenitor differentiation, primary screen, cell-based, flow cytometry, MLPCN library (AID 624256).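 As to GFP+ MAC1+ double positive: cells exposed to compound for four days before flow analysis.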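 As to normalized GFP-positive differentiation: cells exposed to compound for four days before flow analysis; 0% = DMSO wells and 100% = fulvestrant positive control at 5 µM.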 The conditions noted are these: ER-HoxA9 myeloid progenitors, lysozyme-GFP differentiation, at 10 µM; GFP+ MAC1+ double positive: measured here: differentiation confirmed by MAC1 staining, stronger effect = higher value; normalized GFP-positive differentiation: stronger effect = higher value. In general terms: Flow cytometry measures light scatter and fluorescence of single cells or particles in a stream.
As to `COc1cc(N=Cc2c(O)[nH]c3ccccc23)cc(OC)c1OC`, the GFP+ MAC1+ double positive was 16.7% and the normalized GFP-positive differentiation is 15.8% (active).
On to `O=C(Nc1ccc(F)cc1)C(CCc1ccccc1)N1CCN(CC(=O)N2CCCC2)CC1` (configuration not stated), for which the GFP+ MAC1+ double positive stood at 1.3% and the result was inactive.
On the same counts, the results for `CN(C)N1C(N)=C(C#N)C(c2ccc(Br)cc2)C2=C1CCCC2=O` (configuration not stated) are 0.4% and “inactive”.
For `CC(C)N1C(=O)c2ccccc2NC(=O)C1C(=O)NCc1cccs1` (configuration not stated) the same measures were 2.7% and “inactive”.
On the same counts, the results for `CCCCNC(=O)OC1CC2CC1[C@H]1CCCCN1C2=O` (some centres not stated) are 0.8% and “inactive”.
For `CCc1nc2ccc(C(=O)Nc3cccc(OC)c3)cn2c1N(CCC(C)C)CCN(C)C`, the GFP+ MAC1+ double positive came to 1.2% and the compound was called inactive.
With `Cc1cccc(C)c1-n1nnnc1C(CCc1ccccc1)N1CCN(C/C=C/c2ccccc2)CC1` (configuration not stated), the GFP+ MAC1+ double positive came to 1.8% and the call was inactive.
On the same counts, the results for `CCOc1cc(-c2nc3cc(C)ccn3c2NCC2CCCO2)ccc1O` (configuration not stated) are 0.6% and “inactive”.
On the same counts, the results for `OC(c1cc(Cl)cc(Cl)c1)c1ncc(-c2ccccc2C(F)(F)F)[nH]1` (configuration not stated) are 1.7% and “inactive”.
On the same counts, the results for `Cc1cc(=O)oc2ccc(OCC(=O)O)cc12` are 2.2% and “inactive”.
Consider `OC(c1ccccc1)c1nc(-c2cnc3ccccc3c2)cs1` (configuration not stated), for which the GFP+ MAC1+ double positive came out at 0.6% and the compound was called inactive.
Turning to `CCCc1nc2c3ccccc3ccn2c1Cc1ccccc1C(F)(F)F`, the GFP+ MAC1+ double positive was found to be 1.1% and the compound was called inactive.
For `COc1ccc(S(=O)(=O)N2CCOCC2)cc1NC(=O)COc1ccccc1`, the GFP+ MAC1+ double positive was 0.8% and the call was inactive.
For `CCCCC[C@@H]1C=C(C(=O)OCC)[C@H](c2ccccc2)N1S(=O)(=O)c1ccc(C)cc1` the same measures were 0.5% and “inactive”.
For `COc1ccc(-c2nc3ccc(Br)cn3c2Cc2ccc(C)cc2)cc1OC` the same measures were 0.6% and “inactive”.
On to `CCCNC(=O)c1cc2c(c(-c3cccc(-c4ccc(C#N)cc4)c3)n1)[C@@H](CCO)N(C(=O)CC)C2`, for which the GFP+ MAC1+ double positive is 0.7% and the call was inactive.
On the same counts, the results for `OC(c1nc2ccc(F)cc2[nH]1)C(O)c1nc2ccc(F)cc2[nH]1` (configuration not stated) are 0.4% and “inactive”.
For `CC(=O)c1ccc(S(=O)(=O)N2CCN(c3nc4c(C)c(C)ccc4cc3C#N)CC2)cc1` the same measures were 0.3% and “inactive”.
For `C#CCNC(=O)C[C@@H]1C[C@@]2(C(=O)OCC)CCCC=C2N(Cc2ccco2)C1=O` the same measures were 1.5% and “inactive”.
On to `COC(=O)C[C@@H]1C=C[C@@H](NC(=O)c2cccnc2)[C@@H](CO)O1`, for which the GFP+ MAC1+ double positive amounted to 1.2% and the call was inactive.
On the same counts, the results for `CCOc1ccc(CC(=O)NCCS(=O)(=O)N2CCN(c3ccccc3)CC2)cc1` are 0.6% and “inactive”.
For `Cc1cc(=O)oc(C)c1C(=O)NCc1ccc(F)cc1`, the GFP+ MAC1+ double positive is 9.2% and the outcome was inactive.
As to `O=C(C(=O)N1CCN(c2ccccc2)CC1)c1ccc2c(c1)OCO2`, the GFP+ MAC1+ double positive turned out to be 1% and the call was inactive.
As to `COc1cccc(-c2nn(-c3ccccc3)cc2/C=C(\C#N)C(=O)NCCCn2ccnc2)c1`, the GFP+ MAC1+ double positive was determined as 0.5% and the normalized GFP-positive differentiation is 58.2% (active).
For `Cc1ccc(S(=O)(=O)NCCSC(C)(C)C)cc1`, the GFP+ MAC1+ double positive is 5.2% and the normalized GFP-positive differentiation is 17.8% (active).
`CCCNC(=O)C1(C)CCN(C(=O)c2cc(F)ccc2C)C1` (configuration not stated): the GFP+ MAC1+ double positive came to 1.2% and the result was inactive.
For `CCCCCNC(=O)C1C(=O)Nc2ccccc2C(=O)N1C(C)(C)C` (configuration not stated) the same measures were 0.8% and “inactive”.
Regarding `CCOc1nc(-c2ccc(OC)cc2)ccc1-c1noc(-c2cc(OC)c(OC)c(OC)c2)n1`, the GFP+ MAC1+ double positive was 26.5% and the normalized GFP-positive differentiation is 69% (active).
For the compound `Nc1ccc(C(=O)Nc2ccccc2N)cc1`, the GFP+ MAC1+ double positive was 1.3% and the normalized GFP-positive differentiation is 21.2% (active).
`O=C(/C=C/[C@H]1O[C@@H](n2ccc(=O)[nH]c2=O)[C@H](O)[C@@H]1O)NCc1ccccn1`: the GFP+ MAC1+ double positive is 1.5% and the call was inactive.
On the same counts, the results for `Cc1cc2nc(-c3ccco3)c(Cc3cccc(F)c3)n2c(C)c1Br` are 0.9% and “inactive”.
Consider `CC1CCCN(C(=O)c2cc(-c3ccco3)nc3ccccc23)C1` (configuration not stated), for which the GFP+ MAC1+ double positive is 0.2% and the call was inactive.
On the same counts, the results for `COc1ccc(OC)c(CN2C(=O)CCC2(C)c2nnnn2Cc2ccccc2)c1` (configuration not stated) are 0.7% and “inactive”.
With `O=C(NCc1ccccc1)C(c1ccc(F)cc1)N1CCN(C(=O)C2CCCO2)CC1` (configuration not stated), the GFP+ MAC1+ double positive was determined as 0.2% and the compound was classed as inactive.
On the same counts, the results for `CN[C@H]1C[C@H]2c3cc(Oc4ccccc4C)ccc3CCN2C(=O)[C@H]1[C@H](C)O` are 0.2% and “inactive”.
On the same counts, the results for `Cc1ccc2nc(NC(=O)C3CSC4(C)CCC(=O)N34)sc2c1` (configuration not stated) are 1.7% and “inactive”.
On the same counts, the results for `Cc1ccc(S(=O)(=O)NCCNC(C)c2ccc(Br)cc2)cc1` (configuration not stated) are 1% and “inactive”.
With `Cc1cc(C)n(C(=O)c2ccc(C)c(S(=O)(=O)N3CCOCC3)c2)n1`, the GFP+ MAC1+ double positive stood at 3.4% and the normalized GFP-positive differentiation was 11% (active).
For the compound `O=C(c1ccco1)N1CCN(C(=O)C2CC(c3ccc(F)cc3)=NO2)CC1` (configuration not stated), the GFP+ MAC1+ double positive worked out at 12.6% and the normalized GFP-positive differentiation is 34.4% (active).
`CCN1C[C@@H]2[C@@H]3C(=O)N(C)C(=O)[C@@H]3[C@](C)(C1=O)N2C(=O)c1ccccc1`: the GFP+ MAC1+ double positive was found to be 10.9% and the normalized GFP-positive differentiation is 43.5% (active).
Take `Cc1ccc(Nc2nnc(SC(C)C(=O)NC3CC3)s2)cc1` (configuration not stated): the GFP+ MAC1+ double positive came to 0.7% and the call was inactive.
On the same counts, the results for `COC(=O)[C@]12CCCCC=C1N(Cc1cccc3ccccc13)C(=O)[C@H](CC(=O)N1CCOCC1)C2` are 0.7% and “inactive”.
For `COc1ccccc1N1CCN(C(=O)c2cc3c(-c4ccc(Cl)cc4)nn(C)c3s2)CC1` the same measures were 3.7% and “inactive”.
For `CCCNC(=O)C[C@@H]1CC[C@@H]2[C@H](COC[C@H](O)CN2C(=O)c2cc(Cl)cc(Cl)c2)O1` the same measures were 0.9% and “inactive”.
On to `COc1ccc(S(=O)(=O)N[C@@H]2C=C[C@@H](CC(=O)N3CCc4ccccc4C3)O[C@@H]2CO)cc1`, for which the GFP+ MAC1+ double positive was 1.9% and the call was inactive.
Take `c1ccc(C[C@H]2CNCCN2CCC23CC4CC(CC(C4)C2)C3)cc1`: the GFP+ MAC1+ double positive was found to be 4% and the normalized GFP-positive differentiation is 18.5% (active).
`COc1ccc(Cn2c(=O)oc3ccccc32)cc1`: the GFP+ MAC1+ double positive came out at 0.5% and the call was inactive.
For `CC(=O)N1Cc2cc(C(=O)NCc3cccc(F)c3)nc(-c3cccc(C4=CCCC4)c3)c2[C@H]1CCO` the same measures were 0.3% and “inactive”.
On the same counts, the results for `Cc1cccc(C)c1NC(=O)C(c1ccc(C(F)(F)F)cc1)n1c(=O)c(-c2ccco2)nc2ccccc21` (configuration not stated) are 2.6% and “inactive”.
For `Cc1nn(C)cc1N1C(=O)c2cccc3c(N)ccc(c23)C1=O`, the GFP+ MAC1+ double positive was 4.9% and the normalized GFP-positive differentiation is 289% (active).
For `Oc1ccc2ccc3cccc[n+]3c2c1`, the GFP+ MAC1+ double positive is 0.9% and the normalized GFP-positive differentiation is 10.9% (active).
As for `O=C1CCCCN1CCCC(=O)N1CCCC(Nc2ccc(F)cc2)C1` (configuration not stated), the GFP+ MAC1+ double positive was found to be 45% and the normalized GFP-positive differentiation is 233% (active).
With `COc1ccccc1C(=O)N/C(=C/c1ccco1)C(=O)Nc1ccc(C(=O)O)cc1`, the GFP+ MAC1+ double positive came out at 1.5% and the call was inactive.
Regarding `OCCC#Cc1ccc(N2C(c3ccsc3)=Cc3ccc(F)cc3C2c2c[nH]c3ccccc23)cc1` (configuration not stated), the GFP+ MAC1+ double positive is 2% and the normalized GFP-positive differentiation was 16.8% (active).
For `Cc1cccc(C)c1NC(=O)C(c1cccc2ccccc12)n1c(=O)c(-c2ccco2)nc2ccccc21` (configuration not stated), the GFP+ MAC1+ double positive turned out to be 3.2% and the result was inactive.
On the same counts, the results for `Cc1ccc(CSCC(=O)N(C)CC(=O)Nc2cccc(F)c2)cc1` are 1.2% and “inactive”.
